Screening results: PubChem BioAssay, National Center for Advancing Translational Sciences (NCATS)
Most compounds without a hit are left out; they make up all but 1.5% or so of the library.
FEN1 inhibitor – qHTS Assay for the Inhibitors of Human Flap endonuclease 1 (FEN1). Potency, µM (series often up to 114 µM), most hits filed as inhibitors. P39748. Recombinant FEN1 flap cleavage, fluorescence, 15 min. 390,000 compounds, 0.35% hits. AID 588795, 2011; further: nearly all actives have a fitted effect of over 65% in size
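Concentration–response screening of FEN1 (10 nM): 15 min compound preincubation at room temperature, reaction started with 50 nM substrate and read at 0 and 15 min. Corrected, normalized data were fitted by a four-parameter Hill equation.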
BLM helicase inh – qHTS Assay for Inhibitors of Bloom's syndrome helicase (BLM); Potency, µM (series often up to 56.1 µM), most hits filed as inhibitors; recombinant BLM DNA unwinding, fluorescence dequenching; 350,000 compounds, 0.2% hits; RecQ-like DNA helicase BLM (Homo sapiens), P54132; AID 2528, 2010; further: nearly all actives have a fitted effect of over 35% in size
RECQ1 helicase – qHTS Assay for Inhibitors of RecQ-Like Dna Helicase 1 (RECQ1). ATP-dependent DNA helicase Q1 (Homo sapiens), P46063. RECQ1 DNA unwinding, red fluorescence kinetic read. Potency, µM (titrated, usually from 57.3 µM), actives largely listed as inhibitors. AID 2549, 2010. 240,000 compounds, 0.54% hits; further: nearly all actives have a fitted effect of over 30% in size
Target sequence (P46063 whole entry, looked up): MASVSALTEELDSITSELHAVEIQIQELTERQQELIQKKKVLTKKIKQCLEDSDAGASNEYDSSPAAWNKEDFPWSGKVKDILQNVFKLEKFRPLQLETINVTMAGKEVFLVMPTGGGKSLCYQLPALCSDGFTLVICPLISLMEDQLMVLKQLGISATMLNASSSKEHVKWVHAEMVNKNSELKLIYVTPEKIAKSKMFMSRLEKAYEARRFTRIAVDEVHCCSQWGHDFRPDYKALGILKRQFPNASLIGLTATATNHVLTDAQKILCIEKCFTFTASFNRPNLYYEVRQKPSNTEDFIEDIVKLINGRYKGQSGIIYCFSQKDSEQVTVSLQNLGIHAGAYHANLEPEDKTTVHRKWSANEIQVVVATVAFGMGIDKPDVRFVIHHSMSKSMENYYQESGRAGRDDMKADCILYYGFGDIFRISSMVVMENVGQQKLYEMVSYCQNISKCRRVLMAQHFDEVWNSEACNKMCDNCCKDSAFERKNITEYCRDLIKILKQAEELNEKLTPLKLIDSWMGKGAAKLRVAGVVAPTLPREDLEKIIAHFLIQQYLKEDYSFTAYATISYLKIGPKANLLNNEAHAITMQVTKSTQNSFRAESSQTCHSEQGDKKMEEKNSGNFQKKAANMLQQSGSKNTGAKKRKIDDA
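RECQ1T1 50 nM; forked duplex (20 bp + 30-nt ss tails) 200 nM, ATP 2 mM final; pH 8.0, 2 mM MgCl2, 2.5 ug/ml poly(dI-dC); 15 min compound preincubation; discontinuous kinetic read over 2 h at RT.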
PI5P4Ka inh – qHTS for Inhibitors of phosphatidylinositol 5-phosphate 4-kinase (PI5P4K) | Phosphatidylinositol 5-phosphate 4-kinase type-2 alpha (Homo sapiens), P48426 | 330,000 compounds, 1.2% hits | max response, % | AID 652105, 2013 | PI5P4Kalpha enzyme, ADP-Glo luminescence, 60 min; hits give low values; active means max response of -50% or lower; inconclusive means between -30% and -50%; inactive means -30% or higher; further: value at the top dose of about 77 µM
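Compounds were pin-transferred onto PI5P4Kalpha and substrate in HEPES pH 7.4 buffer with EGTA, CHAPS and 5% DMSO. ATP (5 microM final) started the reaction, which ran 60 minutes at room temperature before ADP-Glo detection.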
APE1 inh – qHTS Assay for Inhibitors of the Human Apurinic/apyrimidinic Endonuclease 1 (APE1). recombinant APE1, TAMRA/BHQ-2 abasic DNA cleavage fluorescence. Potency, µM (doses to about 65.8 µM), hits mostly inhibitors. 350,000 compounds, 0.35% hits. AID 2517, 2012; further: nearly all actives have a fitted effect of over 55% in size
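Activity was derived from the fluorescence gain between first and third kinetic reads (60 s intervals, ex 525/em 598 nm) after 50 nM THF-abasic TAMRA/BHQ-2 duplex was added to 0.75 nM APE1 preincubated 15 min with compound.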
GCN5L2 inh – qHTS Assay for Inhibitors of GCN5L2. 390,000 compounds, 0.21% hits. GCN5L2 HAT assay, ThioGlo1 CoA-SH fluorescence. AID 504327, 2011. Histone acetyltransferase KAT2A (Homo sapiens), Q92830. Potency, µM (highest dose often 58.9 µM), most hits filed as inhibitors
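Titration-based screen in which CoA formation is detected via maleimide probe ThioGlo1 (50uM) turning fluorescent on thiol reaction; substrates H3(1-25) 75uM and acetyl-CoA 70uM, GCN5L2 20nM, 20 min incubation at room temperature.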
Hits are given with their value; i = inactive; ? = inconclusive; nt = not tested or not shown; ! = not confirmed by another sample; [ ] = remark or other dose. Unless noted, the call rests on the fitted dose curve; in most records, active means well fitted curve in the direction sought with a large enough effect; inconclusive means small, poorly fitted or top-dose-only effect, or another doubt; inactive means no such curve, though single readings can be large; an effect the other way counts as inactive or inconclusive.

SMILES | FEN1 inhibitor | BLM helicase inh | RECQ1 helicase | PI5P4Ka inh | APE1 inh | GCN5L2 inh
CCCCCCCCCC[n+]1ccc(/C=C/c2c(C)[nH]c3ccccc23)c2ccccc21 | 45µM | nt | nt | nt | nt | nt
O=C1NC(=Nc2ccccc2Cl)S/C1=C\c1cccc([N+](=O)[O-])c1 | i | i | nt | i | i | i
C[Si](C)(C/C=C/CC[C@H](O)C1=CCCCC1=O)c1ccccc1 | nt | i | i | nt | i | nt
O=C(O)/C(CC(=O)c1ccc(Cl)cc1)=N/Nc1ccc([N+](=O)[O-])cc1[N+](=O)[O-] | i | i | nt | -53 | i | i
O=c1cc(S(=O)(=O)Cc2ccccc2)[nH]c(=O)[nH]1 | i | nt | nt | -65.7 | nt | nt
CC1=C/C(=C(\c2cc(C)c(O)c(Br)c2)c2ccccc2S(=O)(=O)O)C=C(Br)C1=O | ? | ? | nt | -77.4 | i | i
CCCCCCCCCCCCCCCC[n+]1cccc(C(=O)N(CC)CC)c1 | ? | ? | i | -73.2! | i | i
CC1=C(C(=O)OCc2ccccc2)C(c2cccc3ccccc23)NC(=O)N1CCCC(=O)O (stereo not drawn) | i | nt | nt | -86 | i | i
CC[C@H](C)[C@H](NC(=O)[C@H](Cc1ccc(O)cc1)NC(=O)[C@@H]1CCCN1C(=O)[C@H](CCCCN)NC(=O)[C@@H](N)CCCCN)C(=O)N[C@@H](CC(C)C)C(=O)O | nt | i | i | nt | ? | i
O=c1[nH]c(=O)n(C2OC(CO)C(O)C2O)cc1N1CCOCC1 (stereo not drawn) | i | nt | nt | i | nt | nt
CC/C=C\C/C=C\C/C=C\CCCCCCCC(=O)O | i | ? | 1.8µM! | ? | i | 10µM!
COc1cccc(-c2ccc3ncnc(NCc4cccc(F)c4)c3c2)c1 | nt | nt | nt | nt | i | i
CSc1nc(N2CCN(CCO)CC2)c2sc3nc(-c4ccco4)c4c(c3c2n1)CCC4 | nt | 13µM | i | nt | i | i
CN(C)c1ccc(/C=C/c2ccnc3c(-c4ccccc4)cccc23)cc1 | i | nt | nt | nt | nt | nt
Cc1nn(-c2ccccc2)c(NC(=O)NS(=O)(=O)c2ccc(Cl)cc2)c1C#N | nt | i | i | nt | i | i
COc1ccccc1CN(C)CC(=O)c1c(C)[nH]c2ccccc12 | i | nt | nt | nt | nt | nt
COC(=O)C1=C(C(=O)OC)[C@@H]2Nc3ccccc3[C@@]23C[C@@H](C(=O)OC)N(S(=O)(=O)c2ccc4c(c2)OCCN4C)C3=N1 | nt | i[12.4 µM] | i[11.5 µM] | nt | i[12.4 µM] | nt
CC(/C=C/C=C(C)/C=C/C(=O)O)=C\C=C\C=C(C)\C=C\C=C(C)\C=C\C(=O)O | nt | nt | 11µM | nt | 2.5µM | nt
COc1cccc(-c2cnc3c(NC=O)cc(-c4ccc(O)c(OC)c4)cn23)c1 | nt | nt | nt | -65 | nt | nt
O=C(CSc1nc2sc3c(c2c(=O)n1-c1ccccc1)CCCC3)N/N=C/c1ccccc1C(=O)O | 50.1µM | ? | nt | i | 10.6µM | i
C=C1C=C(C(F)F)n2ncc(C(=O)Nc3ccccc3OCC)c2N1 | nt | nt | nt | nt | i | nt
COc1ccc(OC)c(Nc2nn3c(=O)c4ccccc4nc3s2)c1 | nt | nt | nt | nt | i | nt
CN(C)/C=C/C(=O)c1ccc(OCCN(C)c2ccccn2)cc1 | i | i | nt | i | i | i
O=C(NCCc1nc2ccccc2n1CCCOc1ccc2ccccc2c1)C1CCCCC1 | i | nt | nt | nt | nt | nt
O=C(N/N=C/c1cccc(O)c1)N/N=C/c1cccc(O)c1 | i | i | nt | -52.7 | i | ?
SMILES | FEN1 inhibitor | BLM helicase inh | RECQ1 helicase | PI5P4Ka inh | APE1 inh | GCN5L2 inh
Nc1nc(NCCO)nc(N2CCCCCC2)c1[N+](=O)[O-] | i | i | nt | i | i | i
CC(C)(C)NC(=O)C(c1ccc(C(F)(F)F)cc1)n1c(=O)c(-c2ccco2)nc2ccccc21 (stereo not drawn) | nt | nt | nt | -64.2 | nt | nt
COC1=C(OC)C(=O)C(Sc2ccc3ccccc3c2)=CC1=O | i | nt | nt | -90.8 | nt | nt
O=S(=O)(c1ccc2c(c1)CCCC2)N1CCN(c2nc(-c3ccccc3)nc3ccccc23)CC1 | i | nt | nt | nt | nt | nt
COc1ccc(CCN2CCC[C@H](CN3CCc4cc(OC)c(OC)cc4CC3=O)C2)cc1OC | nt | i | i | nt | i | i
O=c1oc2c(CN3CCCC3)c(O)ccc2cc1-c1ccccc1 | i | i | nt | nt | nt | 18µM
COc1ccc(-c2cc(NC=O)c3ncc(-c4ccc(OC)c(OC)c4)n3c2)cc1OC | nt | nt | nt | i | nt | nt
O=C1NC(=Nc2ccccc2Cl)S/C1=C\c1ccc(C(=O)O)cc1 | i | i | nt | -65.2 | i | i
COc1ccc(-c2cc(NC=O)c3ncc(-c4ccc(OC)c(OC)c4)n3c2)cc1 | nt | nt | nt | -51 | nt | nt
Cc1ccc(C(=O)n2nc(-c3ccco3)nc2N)cc1 | i | i | i | i | i | i
CC(C)Oc1ccc(-c2nc(-c3cccnc3)no2)cc1 | i | nt | nt | nt | nt | nt
CC[C@H](C)[C@H](NC(=O)[C@H](CO)NC(=O)[C@H](CC(C)C)NC(=O)[C@@H]1CCCN1C(=O)[C@@H]1CCCN1C(=O)[C@H](CC(=O)O)NC(=O)[C@@H](N)CC(=O)O)C(=O)N[C@@H](CC(=O)O)C(=O)N[C@@H](CC(C)C)C(=O)N[C@H](C(=O)N[C@@H](Cc1ccccc1)C(=O)N[C@@H](Cc1cnc[nH]1)C(=O)N[C@@H](CC(C)C)C(=O)N[C@@H](CC(C)C)C(=O)N[C@@H](CCCNC(=N)N)C(=O)N[C@H](C(=O)N[C@@H](CC(C)C)C(=O)N[C@@H](CC(C)C)C(=O)N[C@@H](CCC(=O)O)C(=O)N[C@@H](CC(C)C)C(=O)N[C@@H](C)C(=O)N[C@@H](CCCNC(=N)N)C(=O)N[C@H](C(=O)N[C@@H](CCC(N)=O)C(=O)N[C@@H](CO)C(=O)N[C@@H](CCC(N)=O)C(=O)N[C@@H](CCCNC(=N)N)C(=O)N[C@@H](CCC(=O)O)C(=O)N[C@@H](CCCNC(=N)N)C(=O)N[C@@H](C)C(=O)N[C@@H](CCC(=O)O)C(=O)N[C@@H](CCC(N)=O)C(=O)N[C@@H](CC(N)=O)C(=O)N[C@@H](CCCNC(=N)N)C(=O)N[C@H](C(=O)N[C@H](C(=O)N[C@@H](Cc1ccccc1)C(=O)N[C@@H](CC(=O)O)C(=O)N[C@@H](CO)C(=O)N[C@H](C(N)=O)C(C)C)[C@@H](C)CC)[C@@H](C)CC)[C@@H](C)O)[C@@H](C)O)[C@@H](C)O | nt | i | i | nt | i | i
O=C1/C(=C\c2ccco2)SC(=S)N1c1ccc(O)cc1 | i | i | i | i | i | i
CSCC[C@H](N)C(=O)N[C@@H](CCCN=C(N)N)C(=O)N[C@@H](Cc1ccccc1)C(=O)N[C@@H](Cc1ccccc1)C(=O)N[C@H](C(=O)O)C(C)C | nt | i | i | nt | i | i
CC(C)(C)N1C(=O)Cc2c1nc(N)c1c(N)nc(N3CCCCC3CO)c(C#N)c21 (stereo not drawn) | i | ? | i | -58 | i | i
C1=C/C(=C2/C=Cc3ccccc32)c2ccccc2N1 | i | nt | nt | nt | nt | nt
CC(=O)c1ccc(-c2ccc(/C=C(/Sc3n[nH]c(C)n3)C(=O)O)o2)cc1 | 50.1µM | i | i | i | i | ?
Cc1ccccc1OCC(=O)NCC(=O)OCc1cccc2ccccc12 | i | nt | nt | nt | nt | nt
COC(=O)C1=C(C)N(CCCC(=O)O)C(=O)NC1c1cccc(Cl)c1Cl (stereo not drawn) | i | nt | nt | -98 | nt | nt
O=C1CCCC2=C1C(c1ccc(O)c(O)c1)Nc1ccc3ccccc3c12 (stereo not drawn) | i | nt | nt | ? | nt | nt
NN1C(=O)c2cccc3c(C(=O)O)ccc(c23)C1=O | i | i | i | -64 | i | i
O=S1(=O)CCO[C@H]2CCCC[C@@H]2N1Cc1ccc(Cl)cc1 | i | nt | nt | nt | nt | nt
O=CNc1cc(-c2ccoc2)cn2c(-c3ccc(F)cc3)cnc12 | nt | nt | nt | -60 | nt | nt
COc1ccc(C2=Nn3c(nnc3-c3ccccc3C)SC2)cc1 | nt | i | i | nt | i | nt
CCCCCCCCCCCC[n+]1ccc(C)c2ccccc21 | 35µM | nt | nt | nt | nt | nt
O=C1NC(=Nc2ccc(Cl)cc2)/C(=C/c2ccco2)S1 | i | 11µM | i | ? | ? | i
O=C1C(=O)c2ncccc2-c2cccnc21 | nt | 16µM | nt | nt | nt | i
COCCN(CC(=O)Nc1cccc(C)c1C)C(=O)c1cc2c(s1)CCC2 | i | nt | nt | ? | 15µM | i
